Measured values: paper PMC5540273 (PLoS ONE, 2017)

Legend:
Conditions in all cases: concentration: 1 μM, replicates: in singlicate; n = 1
MYLK = test system: MYLK
MYO3A = test system: MYO3A
MYO3B = test system: MYO3B
NDR1 = test system: T1, NDR1
T1 construct: gene STK38

NDR2 = test system: NDR2
NEK10 = test system: NEK10
NEK11 = test system: NEK11
NEK1 = test system: NEK1
NEK2 = test system: NEK2
NEK3 = test system: NEK3
NEK4 = test system: NEK4
NEK5 = test system: NEK5
NEK6 = test system: NEK6
NEK7 = test system: NEK7
NEK9 = test system: NEK9
NIK = test system: T2, NIK
T2 construct: gene MAP3K14

NIM1 = test system: T3, NIM1
T3 construct: gene MGC42105

NLK = test system: NLK
OSR1 = test system: T4, OSR1
T4 construct: gene OXSR1

PAK1 = test system: PAK1
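Also: KINOMEscan kinase panel screen.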

Row | Compound | %Inh (MYLK) [%] | %Inh (MYO3A) [%] | %Inh (MYO3B) [%] | %Inh (NDR1) [%] | %Inh (NDR2) [%] | %Inh (NEK10) [%] | %Inh (NEK11) [%] | %Inh (NEK1) [%] | %Inh (NEK2) [%] | %Inh (NEK3) [%] | %Inh (NEK4) [%] | %Inh (NEK5) [%] | %Inh (NEK6) [%] | %Inh (NEK7) [%] | %Inh (NEK9) [%] | %Inh (NIK) [%] | %Inh (NIM1) [%] | %Inh (NLK) [%] | %Inh (OSR1) [%] | %Inh (PAK1) [%]
1 | CCCC(=O)Nc1n[nH]c2ncc(-c3cccc4ccccc34)cc12 [SB-642057] | 28 | 0 | 0 | 13 | 3 | 100 | 0 | 0 | 0 | 28 | 0 | 9 | 0 | 0 | 0 | 11 | 28 | 24 | 0 | 4
2 | Cl.c1ccc(Cn2cnc3cc(Nc4ncnc5ccccc45)ccc32)cc1 [GW272142] | 1 | 10 | 0 | 9 | 4 | 15 | 0 | 0 | 0 | 0 | 0 | 16 | 0 | 0 | 7 | 14 | 0 | 0 | 26 | 0
3 | CCS(=O)(=O)c1ccc(OC)c(Nc2ncc(-c3ccc(F)cc3)o2)c1.Cl [GW591947] | 0 | 6 | 0 | 10 | 0 | 9 | 0 | 0 | 0 | 0 | 0 | 9 | 0 | 0 | 11 | 0 | 5 | 22 | 4 | 0
4 | Cc1ccc(Oc2ccc(Nc3ncnc4cc[nH]c34)cc2C)cn1 | 38 | 9 | 28 | 8 | 0 | 0 | 0 | 0 | 2 | 20 | 3 | 0 | 17 | 10 | 5 | 0 | 58 | 0 | 0 | 37
5 | O=C(NCCNc1ccnc(Nc2ccc(F)cc2)n1)Nc1ccc2c(c1)OCO2 [GSK1379882] | 23 | 32 | 0 | 10 | 20 | 0 | 7 | 0 | 7 | 16 | 0 | 15 | 0 | 0 | 12 | 22 | 18 | 0 | 0 | 0
6 | CCC(=O)c1c(-c2ccccc2)c2cc(Cl)ccc2c(=O)n1Cc1cc(S(C)(=O)=O)n(CC(N)=O)n1 | 0 | 0 | 0 | 32 | 0 | 0 | 0 | 0 | 0 | 32 | 0 | 0 | 0 | 0 | 0 | 0 | 14 | 0 | 0 | 32
7 | O=C1NC(=O)C(c2ccccc2)=C1Nc1cccc(O)c1 [SB-390534] | 37 | 17 | 21 | 0 | 0 | 0 | 16 | 0 | 16 | 30 | 13 | 0 | 0 | 14 | 0 | 3 | 100 | 0 | 0 | 0
8 | COc1ccc(-n2cnc3c(N)ncnc32)cc1 [SKF-97236] | 0 | 4 | 0 | 3 | 0 | 40 | 3 | 0 | 0 | 0 | 0 | 0 | 5 | 0 | 17 | 0 | 12 | 0 | 14 | 0
9 | O=C(NCc1cccs1)c1cc(C(=O)c2c(Cl)cccc2Cl)c[nH]1 [GW823670] | 0 | 0 | 18 | 26 | 14 | 0 | 0 | 15 | 0 | 20 | 0 | 17 | 0 | 0 | 0 | 0 | 2 | 0 | 0 | 5
10 | Cc1ccc(-c2ccc3c(ccc4sc5c(c43)NC[C@@H](C)N=C5N(C)C)n2)cn1 | 0 | 0 | 0 | 0 | 0 | 0 | 0 | 0 | 0 | 20 | 0 | 0 | 0 | 0 | 0 | 0 | 0 | 0 | 0 | 0
11 | CCS(=O)c1ccc(-c2coc3ccc(-c4nnc(C)o4)cc23)cc1 (stereo not shown) | 0 | 0 | 3 | 0 | 0 | 5 | 0 | 0 | 0 | 1 | 0 | 0 | 0 | 0 | 0 | 0 | 11 | 0 | 0 | 0
12 | O=C(Nc1n[nH]c2cc(-c3ccccc3F)ccc12)C1CC1 [SB-733371] | 0 | 22 | 0 | 37 | 2 | 0 | 12 | 0 | 0 | 16 | 0 | 0 | 0 | 11 | 0 | 0 | 0 | 15 | 0 | 0
13 | O=c1cc(N2CCOCC2)nc2n(Cc3ccc(F)c(Cl)c3)ccn12 [GSK2297099] | 9 | 8 | 0 | 9 | 0 | 0 | 0 | 0 | 0 | 13 | 0 | 9 | 0 | 61 | 64 | 0 | 17 | 14 | 6 | 5
14 | Nc1ncnc2c1ncn2-c1cccc2ccccc12 [SKF-97184] | 0 | 0 | 27 | 29 | 4 | 0 | 27 | 11 | 0 | 31 | 0 | 0 | 0 | 0 | 0 | 2 | 13 | 0 | 0 | 3
15 | O=C(Nc1ccc2c(c1)OCO2)NC1CCN(c2ccnc(NCc3ccc(F)cc3)n2)CC1 [GSK1379859] | 20 | 0 | 0 | 0 | 0 | 3 | 8 | 0 | 3 | 0 | 23 | 17 | 0 | 0 | 11 | 12 | 0 | 11 | 3 | 0
16 | CCC(=O)c1c(-c2ccccc2)c2cc(Cl)ccc2c(=O)n1Cc1ccc(C(=O)O)cc1 | 0 | 0 | 3 | 0 | 0 | 0 | 0 | 0 | 0 | 22 | 0 | 0 | 0 | 0 | 0 | 0 | 0 | 0 | 0 | 0
17 | CCc1ccc(-c2ccc3c(c2)-c2nn(C)cc2S(=O)(=O)N3C)cc1 | 3 | 96.5 | 0 | 19 | 0 | 0 | 0 | 0 | 0 | 36 | 0 | 0 | 0 | 0 | 0 | 0 | 0 | 0 | 0 | 0
18 | FC(F)(F)c1ccc(-c2ncn(CCCN3CCOCC3)c2-c2ccncc2)cc1 [SB-217780] | 4 | 0 | 0 | 3 | 0 | 4 | 0 | 0 | 0 | 9 | 0 | 9 | 0 | 10 | 33 | 0 | 26 | 35 | 5 | 20
19 | Cc1nnc(-c2ccc3ncn(-c4ccc(S(C)=O)cc4)c3c2)o1 (stereo not shown) | 0 | 2 | 48 | 21 | 0 | 2 | 0 | 5 | 0 | 0 | 0 | 0 | 17 | 2 | 13 | 3 | 0 | 0 | 0 | 8
20 | C[C@@H]1CC[C@H](C(=O)NC2CCCCC2)CN1c1cc(-c2ccc3c(N)n[nH]c3c2)nc(N)n1 [GSK2291363] | 52 | 36 | 0 | 14 | 7 | 29 | 0 | 10 | 0 | 12 | 18 | 22 | 26 | 0 | 25 | 32 | 14 | 7 | 17 | 15
